The supplement of paper PMC8728848
Many of the other results were omitted from the sample, so the strongest signals are more common in it than they were.

Columns and labels:
Experiment in all cases: glycan array binding signal (z-score within array); higher = stronger binding
Details in all cases: glycan notation: IUPAC condensed, linker removed
Fuc(a1-2)Gal(b1-4)Glc = target: Fuc(a1-2)Gal(b1-4)Glc
Summary of the method: (§1)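 Columns mapping to the same glycan were averaged after glycan names were converted to IUPAC-condensed notation. The data come from 3228 arrays in the Consortium for Functional Glycomics database, limited to those with an available protein sequence. Binding is reported as a within-array Z-score averaged across arrays of one protein sequence and across linkers.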

[1] = target: Fuc(a1-2)Gal(b1-4)[Fuc(a1-3)]GalNAc(b1-3)Gal(b1-4)[Fuc(a1-3)]GlcNAc
Summary of the method: as §1

[2] = target: Fuc(a1-2)[Gal(a1-3)]Gal(b1-4)GlcNAc
Summary of the method: as §1

[3] = target: Fuc(a1-2)[GalNAc(a1-3)]Gal(b1-4)GlcNAc
Summary of the method: as §1

[4] = target: Fuc(a1-3)[Gal(b1-4)]GlcNAc(b1-4)Gal(b1-4)[Fuc(a1-3)]GlcNAc
Summary of the method: as §1

Fuc(a1-4)GlcNAc = target: Fuc(a1-4)GlcNAc
Summary of the method: as §1

Gal(a1-3)Gal(b1-4)GlcNAc = target: Gal(a1-3)Gal(b1-4)GlcNAc
Summary of the method: as §1

Gal3S(b1-4)GlcNAc6S = target: Gal3S(b1-4)GlcNAc6S
Summary of the method: as §1

Gal3S6S(b1-4)GlcNAc = target: Gal3S6S(b1-4)GlcNAc
Summary of the method: as §1

Gal3S6S(b1-4)GlcNAc6S = target: Gal3S6S(b1-4)GlcNAc6S
Summary of the method: as §1

Gal4S6S(b1-4)GlcNAc = target: Gal4S6S(b1-4)GlcNAc
Summary of the method: as §1

GalNAc(a1-3)Gal = target: GalNAc(a1-3)Gal
Summary of the method: as §1

[5] = target: GlcNAc(b1-3)[GlcNAc(b1-4)][GlcNAc(b1-6)]GlcNAc
Summary of the method: as §1

[6] = target: GlcNAc(b1-4)[GlcNAc(b1-6)]GalNAc
Summary of the method: as §1

Kdn(a2-3)Gal(b1-3)GlcNAc = target: Kdn(a2-3)Gal(b1-3)GlcNAc
Summary of the method: as §1

[7] = target: Man(a1-2)Man(a1-2)Man(a1-3)Man
Summary of the method: as §1

Man(b1-4)GlcNAc = target: Man(b1-4)GlcNAc
Summary of the method: as §1

[8] = target: Neu5Ac(a2-3)Gal(b1-3)[Fuc(a1-4)]GlcNAc(b1-3)Gal(b1-4)[Fuc(a1-3)]GlcNAc
Summary of the method: as §1

[9] = target: Neu5Ac(a2-3)Gal(b1-4)GlcNAc(b1-3)Gal(b1-4)GlcNAc
Summary of the method: as §1

[10] = target: Neu5Ac(a2-3)Gal(b1-4)[Fuc(a1-3)]GlcNAc(b1-3)Gal(b1-4)[Fuc(a1-3)]GlcNAc(b1-3)Gal(b1-4)[Fuc(a1-3)]GlcNAc
Summary of the method: as §1

[11] = target: Neu5Ac(a2-6)GalNAc(b1-4)GlcNAc
Summary of the method: as §1

[12] = target: Neu5Gc(a2-6)Gal(b1-4)GlcNAc
Summary of the method: as §1

Neu5Gc(a2-6)GalNAc = target: Neu5Gc(a2-6)GalNAc
Summary of the method: as §1

[13] = target: Fuc(a1-2)Gal(b1-4)GlcNAc(b1-3)Gal(b1-4)GlcNAc
Summary of the method: as §1

[14] = target: Fuc(a1-2)Gal(b1-4)[Fuc(a1-3)]GlcNAc
Summary of the method: as §1

[15] = target: Fuc(a1-2)[GalNAc(a1-3)]Gal(b1-4)[Fuc(a1-3)]GlcNAc
Summary of the method: as §1

[16] = target: Fuc(a1-3)[Gal(b1-4)]GlcNAc(b1-4)Gal(b1-4)[Fuc(a1-3)]GlcNAc(b1-4)Gal(b1-4)[Fuc(a1-3)]GlcNAc
Summary of the method: as §1

Gal(a1-3)GalNAc = target: Gal(a1-3)GalNAc
Summary of the method: as §1

[17] = target: Gal(b1-3)GlcNAc(b1-3)Gal(b1-4)Glc
Summary of the method: as §1

[18] = target: Gal(b1-3)GlcNAc(b1-3)Gal(b1-4)GlcNAc
Summary of the method: as §1

[19] = target: Gal(b1-3)[Fuc(a1-4)]GlcNAc(b1-3)Gal(b1-4)[Fuc(a1-3)]GlcNAc
Summary of the method: as §1

[20] = target: Gal(b1-3)[Neu5Ac(a2-6)]GalNAc
Summary of the method: as §1

[21] = target: Gal(b1-3)[Neu5Ac(a2-6)]GlcNAc(b1-6)Gal(b1-4)Glc
Summary of the method: as §1

Gal(b1-4)GlcNAc = target: Gal(b1-4)GlcNAc
Summary of the method: as §1

[22] = target: Gal(b1-4)GlcNAc(b1-3)[Gal(b1-4)GlcNAc(b1-6)]GalNAc
Summary of the method: as §1

Gal3S(b1-3)GlcNAc = target: Gal3S(b1-3)GlcNAc
Summary of the method: as §1

[23] = target: GlcNAc(b1-3)Gal(b1-3)GalNAc
Summary of the method: as §1

[24] = target: GlcNAc(b1-3)[GlcNAc(b1-6)]GlcNAc(b1-4)GlcNAc
Summary of the method: as §1

[25] = target: Neu5Ac(a2-3)Gal(b1-3)GalNAc
Summary of the method: as §1

[26] = target: Neu5Ac(a2-3)Gal(b1-3)GalNAc(b1-3)Gal(b1-4)GlcNAc
Summary of the method: as §1

[27] = target: Neu5Ac(a2-3)Gal6S(b1-4)[Fuc(a1-3)]GlcNAc
Summary of the method: as §1

[28] = target: Neu5Ac(a2-3)[GalNAc(b1-4)]Gal(b1-4)Glc
Summary of the method: as §1

Neu5Ac(a2-8)Neu5Ac = target: Neu5Ac(a2-8)Neu5Ac
Summary of the method: as §1

B1: HMGB1 (Homo sapiens), P09429 (protein)
chain: MGKGDPKKPRGKMSSYAFFVQTCREEHKKKHPDASVNFSEFSKKCSERWKTMSAKEKGKFEDMAKADKARYEREMKTYIPPKGETKKKFKDPNAPKRPPSAFFLFCSEYRPKIKGEHPGLSIGDVAKKLGEMWNNTAADDKQPYEKKAAKLKEKYEKDIAAYRAKGKPDAAKKGVVKAEKSKKKKEEEEDEEDEEDEEEEEDEEDEDEEEDDDDE
glycan array binding signal (z-score) (Fuc(a1-2)Gal(b1-4)Glc): -0.488
glycan array binding signal (z-score) [1]: -0.246
glycan array binding signal (z-score) [2]: -0.3
glycan array binding signal (z-score) [3]: -0.269
glycan array binding signal (z-score) [4]: -0.39
glycan array binding signal (z-score) (Fuc(a1-4)GlcNAc): -0.341
glycan array binding signal (z-score) (Gal(a1-3)Gal(b1-4)GlcNAc): -0.418
glycan array binding signal (z-score) (Gal3S(b1-4)GlcNAc6S): 3.64
glycan array binding signal (z-score) (Gal3S6S(b1-4)GlcNAc): 3.32
glycan array binding signal (z-score) (Gal3S6S(b1-4)GlcNAc6S): 4.75
glycan array binding signal (z-score) (Gal4S6S(b1-4)GlcNAc): 3.25
glycan array binding signal (z-score) (GalNAc(a1-3)Gal): -0.403
glycan array binding signal (z-score) [5]: -0.309
glycan array binding signal (z-score) [6]: -0.433
glycan array binding signal (z-score) (Kdn(a2-3)Gal(b1-3)GlcNAc): -0.363
glycan array binding signal (z-score) [7]: -0.413
glycan array binding signal (z-score) (Man(b1-4)GlcNAc): 0.327
glycan array binding signal (z-score) [8]: 0.178
glycan array binding signal (z-score) [9]: 0.045
glycan array binding signal (z-score) [10]: -0.332
glycan array binding signal (z-score) [11]: 0.028
glycan array binding signal (z-score) [12]: 0.015
glycan array binding signal (z-score) (Neu5Gc(a2-6)GalNAc): -0.195

B2: CTMLA2 (Anopheles gambiae), Q7Q7F8 (protein)
chain: MNLMITILIAVITVVRGDLSVPKTVDDILQQNPCLCPCKPFEEKEYFIPISRTSDWFGAVAYCHSVGMELAEVLNEDEARAMGEVIAEEESDSDDEFYWIGANDLGVQGTYRWALAGRPVLYSQWAAGEPNHARGENGQQPAERCVAVAMDKYEWNDFQCTQQKPFICQQFRKH
glycan array binding signal (z-score) (Fuc(a1-2)Gal(b1-4)Glc): 0.14
glycan array binding signal (z-score) [13]: -0.253
glycan array binding signal (z-score) [14]: -0.269
glycan array binding signal (z-score) [15]: 0.192
glycan array binding signal (z-score) [16]: -0.011
glycan array binding signal (z-score) (Gal(a1-3)GalNAc): 0.077
glycan array binding signal (z-score) [17]: 4.14
glycan array binding signal (z-score) [18]: -0.58
glycan array binding signal (z-score) [19]: -0.224
glycan array binding signal (z-score) [20]: -0.277
glycan array binding signal (z-score) [21]: -0.49
glycan array binding signal (z-score) (Gal(b1-4)GlcNAc): -0.338
glycan array binding signal (z-score) [22]: 0.036
glycan array binding signal (z-score) (Gal3S(b1-3)GlcNAc): 1.6
glycan array binding signal (z-score) (Gal3S6S(b1-4)GlcNAc): 1.36
glycan array binding signal (z-score) [23]: 1.18
glycan array binding signal (z-score) [24]: 0.928
glycan array binding signal (z-score) [25]: -0.51
glycan array binding signal (z-score) [26]: 0.102
glycan array binding signal (z-score) [8]: -0.129
glycan array binding signal (z-score) [27]: -0.274
glycan array binding signal (z-score) [28]: -0.435
glycan array binding signal (z-score) (Neu5Ac(a2-8)Neu5Ac): -0.246
